DT40 TDP1 no CPT: qHTS for Inhibitors of human tyrosyl-DNA phosphodiesterase 1 (TDP1): qHTS in cells in absence of CPT | Potency, µM (titrated, usually from 46.2 µM), for inactives: at the highest dose activity change, negative = growth inhibition, hits mostly inhibitors | DT40 Tdp1-/- hTDP1 cells, no CPT, ATP luminescence, 48 h | 420,000 compounds, 15% hits; also: potency is read from the fitted curve at half-maximal effect; % is scaled to controls: 0 for no effect and ±100 for the full control effect; nearly all actives have a fitted effect of over 55% in size
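Chicken DT40 Tdp1-/- cells complemented with human TDP1, screened without camptothecin (DMSO vehicle only), 400 cells/well. Compounds pin-transferred, cells incubated at 37 °C for at least 48 hr. Growth read as ATP-dependent luminescence (CellTiter-Glo, 30 min at RT).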
HepG2 viability: counter-screen for TGF-b inhibitors: cytotoxicity in HepG2 cells | HepG2 CAGA-GFP viability, ATP luminescence, 18 h | Potency, µM (highest dose often 46.1 µM), without a hit: at the highest dose activity change, negative = cytotoxicity, hits mostly cytotoxic | 410,000 compounds, 0.76% hits | AID 588856; also: potency is read from the fitted curve at half-maximal effect
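CellTiter-Glo luminescence gave cytotoxicity after 18 hours at 37 degrees C. The cells were HepG2 CAGA-GFP in 1% FBS DMEM, stimulated with 500 pg/mL TGF-beta after compound addition. %Activity was normalised to no-cell wells (complete cell-killing) and DMSO (no toxicity), and curves were fitted and classified.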
TDP1 inh: TDP1 (human) enzyme inhibition | Q9NUW8 | Potency, µM (series often up to 130 µM), without a hit: at the top dose activity change, negative = inhibition, most hits filed as inhibitors | 350,000 compounds, 0.28% hits | recombinant TDP1, AlphaScreen DNA substrate cleavage; also: potency is read from the fitted curve at half-maximal effect; % is scaled to controls: 0 for no effect and ±100 for the full control effect; nearly all actives have a fitted effect of over 40% in size
Target sequence (Q9NUW8 whole entry, looked up): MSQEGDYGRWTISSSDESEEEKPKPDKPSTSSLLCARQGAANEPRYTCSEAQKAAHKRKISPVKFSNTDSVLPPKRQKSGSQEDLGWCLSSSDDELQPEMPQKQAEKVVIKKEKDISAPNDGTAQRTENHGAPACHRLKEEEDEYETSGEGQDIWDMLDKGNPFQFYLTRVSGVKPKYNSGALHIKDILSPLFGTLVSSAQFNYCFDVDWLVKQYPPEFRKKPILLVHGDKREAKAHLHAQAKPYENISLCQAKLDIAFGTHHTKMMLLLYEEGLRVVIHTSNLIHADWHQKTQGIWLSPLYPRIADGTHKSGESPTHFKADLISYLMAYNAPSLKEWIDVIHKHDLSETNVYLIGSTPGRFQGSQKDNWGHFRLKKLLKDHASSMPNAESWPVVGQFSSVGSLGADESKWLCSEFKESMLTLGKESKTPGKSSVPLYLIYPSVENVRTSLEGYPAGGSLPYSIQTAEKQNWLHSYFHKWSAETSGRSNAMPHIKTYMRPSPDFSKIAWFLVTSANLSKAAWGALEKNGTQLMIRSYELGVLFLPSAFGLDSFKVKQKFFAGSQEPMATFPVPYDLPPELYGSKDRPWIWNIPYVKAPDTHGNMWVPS
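Recombinant E. coli-expressed Tdp1 (1 nM) preincubated with compound 15 min at RT, then 5'-biotin/3'-phosphotyrosine-FITC DNA substrate (15 nM) added for 5 min. AlphaScreen beads (10 ug/ml) added, 10 min RT; tyrosine-FITC cleavage read as signal loss.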
DT40 TDP1 CPT: DT40-hTDP1 cell growth loss with CPT. chicken DT40 Tdp1-/-;hTDP1 cells + 20 nM CPT, ATP luminescence, 48 h. Potency, µM (highest dose often 46.2 µM), for inactives: at the highest dose activity change, negative = growth inhibition, hits mostly inhibitors. 420,000 compounds, 12% hits; also: potency is read from the fitted curve at half-maximal effect; % is scaled to controls: 0 for no effect and ±100 for the full control effect; nearly all actives have a fitted effect of over 55% in size
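Chicken DT40 Tdp1-/- cells complemented with human TDP1, 400 cells/well, exposed to compounds plus 20 nM camptothecin for at least 48 h at 37 C; viability read as ATP content by CellTiter-Glo luminescence.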
TGFb SMAD3 inh: blocks TGF-b signaling; HepG2 CAGA-GFP TGF-b/SMAD3 reporter, GFP fluorescence, 18 h; TGF-beta stimulated, 500 pg/mL final; Potency, µM (highest dose often 46.1 µM), for inactives: top-dose activity, negative = inhibition, hits mostly inhibitors; 410,000 compounds, 1.2% hits; also: potency is read from the fitted curve at half-maximal effect; % is scaled to controls: 0 for no effect and ±100 for the full control effect; nearly all actives have a fitted effect of over 65% in size
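HEPG2 CAGA-GFP, 1000 cells/well; 2 h settle, 37 C; cpd via pin tool; TGF-b 500 pg/mL final; 18 h, 37 C; GFP imaging ex488/em500-530; %Activity normalised to -TGF-b and +DMSO controls; CRC fit, curve class.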
IL1B secr inh: blocks inflammasome-driven IL-1 beta release | THP-1 LPS/ATP IL-1B secretion, AlphaLISA, 16 h; active compounds read low | activity change, % at 57.5 µM | 360,000 compounds, 4.7% hits | AID 743279; in the data active = activity change below about -50%; inconclusive = mostly about -30% to -49%; also: % is scaled to controls: 0 for no effect and ±100 for the full control effect
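Secreted IL-1B measured by AlphaLISA bead assay after 16 h compound exposure of THP-1 cells; compounds (final up to 57.5 uM) added 1 h before LPS (250 ng/mL) and ATP (1.25 mM) stimulation; lower signal means less secretion.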
The depositor's hits bear a star; ? = inconclusive; . = no result given; [ ] = another dose, or the depositor's remark. A selection: hits, their analogues and other compounds. The true share with any hit is near 19%. Unless noted, calls follow the shape of the dose curve; as a rule, active = well fitted curve in the direction sought with a large enough effect; inconclusive = small, poorly fitted or top-dose-only effect, or another doubt; inactive = no such curve, though single readings can be large; an effect the other way counts as inactive or inconclusive.

SMILES	DT40 TDP1 no CPT	HepG2 viability	TDP1 inh	DT40 TDP1 CPT	TGFb SMAD3 inh	IL1B secr inh
Cc1cc(NCc2ccccn2)n2ncc(-c3ccc(Cl)cc3)c2n1	0.82µM*	-49%	8%	0.58µM*	11µM*	-3
CCN(CC)CCNC(=O)c1nn(C)c2c1CS(=O)(=O)c1ccccc1-2	-10%	3%	5%	7%	-17%	.
CC(C)(C)OC(=O)N1Cc2cc3ccccc3nc2C1	?	-29%	.	?	-12%	17
CCOC(=O)c1cc(-c2ccccc2)n(CCC(=O)NC(C)CC)c1C (configuration not stated)	-18%	-3%	3%	-28%	-7%	?
O=C(C1CCCN1S(=O)(=O)c1ccc(Cl)c(Cl)c1)N1CCCCC1 (configuration not stated)	16µM*	-23%	1%	18µM*	-10%	7
CCc1ccc(/C=C2\SC(=S)N(CCCC(=O)NCCCN3CCOCC3)C2=O)cc1	?	-41%	.	21µM*	-16%	-57*
O=C(OCC(=O)N1CCN(S(=O)(=O)c2ccccc2)CC1)c1ccc([N+](=O)[O-])o1	-17%	-39%	8%	-28%	-13%	-11
CCc1ccc2[nH]c(=O)c(CN(Cc3ccco3)Cc3nnnn3Cc3ccco3)cc2c1	13µM*	-1%	7%	?	-5%	.
CCCCOc1ccc(C(=O)NCCS(=O)(=O)N2CCN(c3ccc(F)cc3)CC2)cc1	-17%	3%	7%	-25%	-2%	.
Cc1cccc(NCc2ccccc2O)n1	-21%	-11%	8%	-26%	-1%	?
CN1CCN(C(=O)c2cc3c(c(-c4cccc(-c5cc6ccccc6o5)c4)n2)[C@@H](CCO)N(S(=O)C(C)(C)C)C3)CC1 (some centres not stated)	?	-25%	.	?	?	-21
COc1cccc(-c2nc(S(=O)(=O)c3ccccc3)c(N3CCC(C)CC3)o2)c1	8.2µM*	1%	5%	?	?	.
CCN1C(N(C)CCc2c[nH]c3ccccc23)=N[C@@H](c2cccc(C(F)(F)F)c2)C(C(=O)OC)=C1C	23µM*	-120%	6%	9.2µM*	?	?
O=C(NCc1ccc(N2CCCC2=O)cc1)c1cccc(Cl)c1	-1%	6%	5%	1%	19%	42
Cc1ccc(-c2cc(C(F)(F)F)n3nc(C(=O)NCC45CC6CC(CC(C6)C4)C5)cc3n2)cc1	-19%	-1%	-2%	-15%	-5%	.
CCc1nc2ccc(C(=O)Nc3ccc(Cl)c(Cl)c3)cn2c1N(C)Cc1ccc(OC)cc1	?	-44%	.	16µM*	11µM*	-61*
CC(=O)c1ccc(S(=O)(=O)N2CCN(CCOc3ccccc3)CC2)cc1	?	-25%	1%	?	-25%	13
COc1ccc(C(=S)Nc2ccc(C)cc2)cc1	-4%	5%	0%	-24%	7%	-10
O=C(O)Cn1c(=O)n(Cc2ccccc2)c2ccccc21	1%	18%	.	-13%	36%	-13
C=CCn1c(=N)c(S(=O)(=O)c2ccc(C)c(C)c2)cc2c(=O)n3ccccc3nc21	?	2%	6%	?	0%	-8
CC(C)COC(=O)Nc1nnc(Cc2ccccc2)s1	9.2µM*	4%	6%	?	?	32
Cc1cc(C)n(C(C)CNS(=O)(=O)c2ccc(C)c(C)c2)n1 (configuration not stated)	-23%	-7%	0%	-13%	18%	0
CCCCCCCCN1[C@@H](CC(=O)O)c2cc(C(F)(F)F)ccc2S1(=O)=O	?	-39%	.	?	11µM*	8
C=CCN(c1ccccc1OC)S(=O)(=O)c1cccc(C(=O)OCC(=O)c2c(N)n(C)c(=O)n(C)c2=O)c1	18µM*	-4%	.	?	?	6
COC(=O)C1=C(C)N(Cc2ccccc2)C(=NCc2cccc(Cl)c2)N[C@H]1c1ccccc1	21µM*	-96%	1%	12µM*	?	?

Assay outcomes as filed in PubChem BioAssay.
